Laboratory results from the supplement of paper PMC8728848.
This excerpt belongs to a sample that is enriched for the strongest signals.

How the values were obtained:
Assay in all cases: glycan array binding signal (z-score within array); higher = stronger binding
Kdn(a2-6)Gal(b1-4)GlcNAc = settings: glycan notation: IUPAC condensed, linker removed
In short: (§1)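 The binding signal is a Z-score computed within each array. Data were drawn from 3228 arrays in the Consortium for Functional Glycomics database, restricted to those with a known protein sequence. Scores were averaged over arrays of the same protein sequence at different concentrations or buffers, and over linkers, and negative values can be taken as non-binding.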

Kdn(a2-3)Gal(b1-4)GlcNAc = settings: glycan notation: IUPAC condensed, linker removed
In short: as §1

[1] = test system: Man(a1-2)Man(a1-2)Man(a1-3)Man; settings: glycan notation: IUPAC condensed, linker removed
In short: as §1

[2] = test system: Man(a1-2)Man(a1-6)[Man(a1-3)]Man(a1-6)[Man(a1-2)Man(a1-2)Man(a1-3)]Man; settings: glycan notation: IUPAC condensed, linker removed
In short: as §1

Man(a1-2)Man(a1-3)Man = settings: glycan notation: IUPAC condensed, linker removed
In short: as §1

[3] = test system: Man(a1-2)Man(a1-3)[Man(a1-2)Man(a1-6)]Man; settings: glycan notation: IUPAC condensed, linker removed
In short: as §1

[4] = test system: Man(a1-3)[Man(a1-6)]Man(a1-6)[Man(a1-3)]Man; settings: glycan notation: IUPAC condensed, linker removed
In short: as §1

[5] = test system: Man(a1-3)[Man(a1-6)]Man(b1-4)GlcNAc(b1-4)[Fuc(a1-6)]GlcNAc; settings: glycan notation: IUPAC condensed, linker removed
In short: as §1

[6] = test system: Man(a1-2)Man(a1-2)Man(a1-3)[Man(a1-2)Man(a1-3)[Man(a1-2)Man(a1-6)]Man(a1-6)]Man(b1-4)GlcNAc(b1-4)GlcNAc; settings: glycan notation: IUPAC condensed, linker removed
In short: as §1

[7] = test system: Kdn(a2-3)Gal(b1-4)[Fuc(a1-3)]GlcNAc; settings: glycan notation: IUPAC condensed, linker removed
In short: as §1

[8] = test system: Man(a1-2)Man(a1-2)Man(a1-6)[Man(a1-3)]Man; settings: glycan notation: IUPAC condensed, linker removed
In short: as §1

[9] = test system: Man(a1-2)Man(a1-3)[Man(a1-2)Man(a1-6)]Man(a1-6)[Man(a1-2)Man(a1-2)Man(a1-3)]Man(b1-4)GlcNAc(b1-4)GlcNAc; settings: glycan notation: IUPAC condensed, linker removed
In short: as §1

[10] = test system: Man(a1-2)Man(a1-3)[Man(a1-2)Man(a1-6)]Man(a1-6)[Man(a1-2)Man(a1-2)Man(a1-3)]Man; settings: glycan notation: IUPAC condensed, linker removed
In short: as §1

[11] = test system: Man(a1-2)Man(a1-3)[Man(a1-6)]Man(a1-6)[Man(a1-2)Man(a1-3)]Man(b1-4)GlcNAc(b1-4)GlcNAc; settings: glycan notation: IUPAC condensed, linker removed
In short: as §1

[12] = test system: Man(a1-2)Man(a1-6)[Man(a1-3)]Man(a1-6)[Man(a1-2)Man(a1-2)Man(a1-3)]Man(b1-4)GlcNAc(b1-4)GlcNAc; settings: glycan notation: IUPAC condensed, linker removed
In short: as §1

[13] = test system: Man(a1-3)[Man(a1-6)]Man(a1-6)[Man(a1-2)Man(a1-3)]Man(b1-4)GlcNAc(b1-4)GlcNAc; settings: glycan notation: IUPAC condensed, linker removed
In short: as §1

[14] = test system: Man(a1-3)[Man(a1-6)]Man(a1-6)[Man(a1-3)]Man(b1-4)GlcNAc(b1-4)GlcNAc; settings: glycan notation: IUPAC condensed, linker removed
In short: as §1

Man(a1-3)[Man(a1-6)]Man = settings: glycan notation: IUPAC condensed, linker removed
In short: as §1

[15] = test system: Man(a1-2)Man(a1-2)Man(a1-3)[Man(a1-2)Man(a1-6)[Man(a1-3)]Man(a1-6)]Man(b1-4)GlcNAc(b1-4)GlcNAc; settings: glycan notation: IUPAC condensed, linker removed; mutation: D138V, E140I
In short: as §1

[16] = test system: Man(a1-2)Man(a1-3)[Man(a1-2)Man(a1-6)]Man(a1-6)[Man(a1-3)[Man(a1-6)]Man(a1-6)]Man(b1-4)GlcNAc(b1-4)GlcNAc; settings: glycan notation: IUPAC condensed, linker removed
In short: as §1

Sequence of Avaren (Actinomycete K97) (chain, as listed by the source): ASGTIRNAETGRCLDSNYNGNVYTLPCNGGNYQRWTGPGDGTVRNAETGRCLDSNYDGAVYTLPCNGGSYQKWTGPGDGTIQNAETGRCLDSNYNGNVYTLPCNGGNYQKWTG
Sequence of C3b (Homo sapiens), P01024 (P01024 23-667): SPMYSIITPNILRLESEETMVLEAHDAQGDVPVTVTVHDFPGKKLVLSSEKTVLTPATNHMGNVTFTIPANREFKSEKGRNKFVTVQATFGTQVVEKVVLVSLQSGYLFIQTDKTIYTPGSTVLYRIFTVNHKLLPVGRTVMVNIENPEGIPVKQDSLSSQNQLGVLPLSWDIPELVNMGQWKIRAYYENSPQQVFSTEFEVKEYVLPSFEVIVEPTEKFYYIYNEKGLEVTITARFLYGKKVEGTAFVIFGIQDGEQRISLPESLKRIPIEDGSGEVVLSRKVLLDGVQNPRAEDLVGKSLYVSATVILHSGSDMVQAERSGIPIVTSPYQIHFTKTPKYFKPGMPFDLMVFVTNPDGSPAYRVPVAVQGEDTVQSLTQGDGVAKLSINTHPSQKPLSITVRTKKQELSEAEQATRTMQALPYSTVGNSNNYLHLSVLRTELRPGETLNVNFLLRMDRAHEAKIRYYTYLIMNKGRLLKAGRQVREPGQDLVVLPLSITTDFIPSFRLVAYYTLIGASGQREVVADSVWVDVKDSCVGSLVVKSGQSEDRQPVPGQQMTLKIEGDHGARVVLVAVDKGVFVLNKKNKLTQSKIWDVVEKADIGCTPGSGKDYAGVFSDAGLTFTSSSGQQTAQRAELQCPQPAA
Sequence of CHI3L1 (Homo sapiens), P36222 (P36222 whole entry): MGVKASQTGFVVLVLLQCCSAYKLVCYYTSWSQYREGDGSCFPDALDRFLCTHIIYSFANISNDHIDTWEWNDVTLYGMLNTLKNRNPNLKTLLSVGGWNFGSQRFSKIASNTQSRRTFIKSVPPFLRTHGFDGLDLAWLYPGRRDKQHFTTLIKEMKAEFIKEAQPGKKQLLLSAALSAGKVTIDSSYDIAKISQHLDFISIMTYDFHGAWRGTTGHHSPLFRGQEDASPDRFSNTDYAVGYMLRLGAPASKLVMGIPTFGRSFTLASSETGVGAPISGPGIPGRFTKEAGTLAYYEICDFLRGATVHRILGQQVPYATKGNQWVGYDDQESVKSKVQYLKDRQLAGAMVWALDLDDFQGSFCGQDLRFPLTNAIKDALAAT
Sequence of Neurocan (Homo sapiens), O14594 (O14594 other isoform, or with tags, fused parts or gaps): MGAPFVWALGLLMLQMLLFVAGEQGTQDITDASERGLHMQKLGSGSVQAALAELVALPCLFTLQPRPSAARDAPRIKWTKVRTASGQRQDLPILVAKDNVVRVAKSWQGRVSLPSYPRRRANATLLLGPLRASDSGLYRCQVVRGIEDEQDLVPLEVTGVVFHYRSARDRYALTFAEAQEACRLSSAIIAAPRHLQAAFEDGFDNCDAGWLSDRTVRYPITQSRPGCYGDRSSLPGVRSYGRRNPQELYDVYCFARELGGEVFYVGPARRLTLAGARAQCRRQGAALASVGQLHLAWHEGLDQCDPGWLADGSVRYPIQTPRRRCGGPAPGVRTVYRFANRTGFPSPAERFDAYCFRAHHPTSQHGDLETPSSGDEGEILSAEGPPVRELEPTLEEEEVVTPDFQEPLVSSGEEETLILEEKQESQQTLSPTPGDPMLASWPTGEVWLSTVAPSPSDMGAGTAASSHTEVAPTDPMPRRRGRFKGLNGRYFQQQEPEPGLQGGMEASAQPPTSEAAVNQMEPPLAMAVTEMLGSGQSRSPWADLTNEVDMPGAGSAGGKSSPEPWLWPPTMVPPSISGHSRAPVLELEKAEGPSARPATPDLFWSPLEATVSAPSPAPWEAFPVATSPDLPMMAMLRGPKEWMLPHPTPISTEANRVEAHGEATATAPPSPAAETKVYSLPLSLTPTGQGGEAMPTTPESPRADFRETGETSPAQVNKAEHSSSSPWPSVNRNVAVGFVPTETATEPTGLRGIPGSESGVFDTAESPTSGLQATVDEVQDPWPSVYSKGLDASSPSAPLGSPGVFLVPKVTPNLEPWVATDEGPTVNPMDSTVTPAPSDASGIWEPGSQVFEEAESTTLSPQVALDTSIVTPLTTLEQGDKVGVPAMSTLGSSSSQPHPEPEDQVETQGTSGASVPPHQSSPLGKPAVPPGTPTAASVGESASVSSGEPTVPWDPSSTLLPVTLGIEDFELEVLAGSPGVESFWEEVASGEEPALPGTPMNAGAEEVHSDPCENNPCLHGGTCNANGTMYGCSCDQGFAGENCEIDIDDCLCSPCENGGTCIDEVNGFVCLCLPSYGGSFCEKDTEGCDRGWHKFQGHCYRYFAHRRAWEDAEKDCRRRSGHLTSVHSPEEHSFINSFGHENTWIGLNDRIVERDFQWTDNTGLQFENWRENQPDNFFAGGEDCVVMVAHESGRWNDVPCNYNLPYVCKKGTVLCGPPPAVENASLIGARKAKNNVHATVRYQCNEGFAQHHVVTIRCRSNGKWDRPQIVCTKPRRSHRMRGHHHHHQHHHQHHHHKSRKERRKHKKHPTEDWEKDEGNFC
Sequence of 6RG (Lolium perenne), B9U140 (B9U140 entry or part of it): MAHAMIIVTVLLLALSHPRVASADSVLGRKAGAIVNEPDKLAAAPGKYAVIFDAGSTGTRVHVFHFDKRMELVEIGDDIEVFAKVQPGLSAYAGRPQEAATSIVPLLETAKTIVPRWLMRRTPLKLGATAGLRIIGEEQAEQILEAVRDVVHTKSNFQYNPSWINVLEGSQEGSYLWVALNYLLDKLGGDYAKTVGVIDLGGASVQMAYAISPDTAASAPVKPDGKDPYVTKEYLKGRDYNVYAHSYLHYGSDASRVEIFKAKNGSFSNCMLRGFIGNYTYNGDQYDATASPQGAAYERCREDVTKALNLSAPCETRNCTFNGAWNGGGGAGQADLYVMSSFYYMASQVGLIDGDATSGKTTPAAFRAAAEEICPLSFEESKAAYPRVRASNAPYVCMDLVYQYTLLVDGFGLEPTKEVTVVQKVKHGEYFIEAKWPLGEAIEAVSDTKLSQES
Sequence of Aggrecan (Rattus norvegicus), NP_071526 (chain, as listed by the source): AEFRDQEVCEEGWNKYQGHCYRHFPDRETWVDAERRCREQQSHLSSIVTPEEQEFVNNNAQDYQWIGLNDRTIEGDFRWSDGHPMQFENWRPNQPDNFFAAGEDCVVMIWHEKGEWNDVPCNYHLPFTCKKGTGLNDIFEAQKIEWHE
Sequence of CHT (Homo sapiens) (chain, as listed by the source): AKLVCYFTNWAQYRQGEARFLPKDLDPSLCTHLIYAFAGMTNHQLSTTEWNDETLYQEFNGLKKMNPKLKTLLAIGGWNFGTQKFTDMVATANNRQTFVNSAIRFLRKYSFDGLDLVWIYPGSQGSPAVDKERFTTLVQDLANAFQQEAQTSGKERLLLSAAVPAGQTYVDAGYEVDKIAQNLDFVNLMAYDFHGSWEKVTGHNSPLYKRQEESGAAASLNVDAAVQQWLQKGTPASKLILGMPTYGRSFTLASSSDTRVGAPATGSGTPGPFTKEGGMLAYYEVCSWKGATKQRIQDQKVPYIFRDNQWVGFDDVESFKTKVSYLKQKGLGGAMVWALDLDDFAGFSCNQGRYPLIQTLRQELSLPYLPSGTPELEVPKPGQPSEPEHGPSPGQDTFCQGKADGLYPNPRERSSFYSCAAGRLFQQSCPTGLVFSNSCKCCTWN
Sequence of SRLC (Mus musculus), Q8VIF6 (Q8VIF6 other isoform, or with tags, fused parts or gaps): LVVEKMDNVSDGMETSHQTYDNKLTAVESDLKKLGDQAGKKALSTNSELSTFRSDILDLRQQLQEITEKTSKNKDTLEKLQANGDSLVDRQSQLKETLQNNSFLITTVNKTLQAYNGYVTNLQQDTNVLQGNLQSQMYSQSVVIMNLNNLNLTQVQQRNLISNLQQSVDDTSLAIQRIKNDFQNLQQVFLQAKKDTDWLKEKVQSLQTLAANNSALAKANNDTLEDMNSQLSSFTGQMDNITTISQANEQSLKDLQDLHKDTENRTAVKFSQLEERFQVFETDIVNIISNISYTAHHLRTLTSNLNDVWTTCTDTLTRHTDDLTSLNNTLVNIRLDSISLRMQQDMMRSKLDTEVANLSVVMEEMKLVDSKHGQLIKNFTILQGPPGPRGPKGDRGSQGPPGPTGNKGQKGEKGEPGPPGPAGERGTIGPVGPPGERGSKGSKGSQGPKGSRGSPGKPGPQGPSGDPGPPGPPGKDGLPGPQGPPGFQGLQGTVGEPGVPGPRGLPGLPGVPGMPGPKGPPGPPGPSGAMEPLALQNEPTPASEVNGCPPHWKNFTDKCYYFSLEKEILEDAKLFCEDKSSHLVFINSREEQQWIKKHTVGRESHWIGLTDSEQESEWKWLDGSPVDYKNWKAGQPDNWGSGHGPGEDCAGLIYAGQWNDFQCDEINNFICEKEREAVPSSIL
Sequence of PILRb (Mus musculus), Q2YSF2 (Q2YSF2 entry or part of it): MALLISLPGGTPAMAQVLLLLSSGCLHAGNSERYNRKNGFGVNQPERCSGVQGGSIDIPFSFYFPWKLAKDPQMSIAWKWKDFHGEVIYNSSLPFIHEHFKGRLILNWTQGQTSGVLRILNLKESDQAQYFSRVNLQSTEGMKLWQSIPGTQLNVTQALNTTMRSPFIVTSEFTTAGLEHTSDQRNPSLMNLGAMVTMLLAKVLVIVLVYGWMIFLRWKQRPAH
Sequence of PILRa (Mus musculus), Q2YSF3 (Q2YSF3 entry or part of it): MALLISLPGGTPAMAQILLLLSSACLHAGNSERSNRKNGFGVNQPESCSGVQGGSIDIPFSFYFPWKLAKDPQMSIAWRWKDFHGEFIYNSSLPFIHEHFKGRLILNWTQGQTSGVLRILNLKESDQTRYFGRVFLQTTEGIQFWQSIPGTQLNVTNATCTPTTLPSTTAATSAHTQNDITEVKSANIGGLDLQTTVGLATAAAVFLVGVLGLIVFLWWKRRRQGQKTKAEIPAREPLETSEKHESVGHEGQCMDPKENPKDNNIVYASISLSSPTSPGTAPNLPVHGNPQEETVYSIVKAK

PILRa (Mus musculus), Q2YSF3
glycan array binding signal (z-score) (Kdn(a2-6)Gal(b1-4)GlcNAc): -0.059

C3b (Homo sapiens), P01024
glycan array binding signal (z-score) (Kdn(a2-3)Gal(b1-4)GlcNAc): -0.561
glycan array binding signal (z-score) [1]: 0.007
glycan array binding signal (z-score) [2]: -0.764

Siglec-8 (Homo sapiens), Q9NYZ4
glycan array binding signal (z-score) (Man(a1-2)Man(a1-3)Man): -0.003
glycan array binding signal (z-score) [3]: -0.204
glycan array binding signal (z-score) [4]: 0.131
glycan array binding signal (z-score) ([4]; mutation: R125K): -0.227
glycan array binding signal (z-score) [5]: -0.07

Neurocan (Homo sapiens), O14594
glycan array binding signal (z-score) [3]: -0.053
glycan array binding signal (z-score) [4]: -0.722

SRLC (Mus musculus), Q8VIF6
glycan array binding signal (z-score) [1]: -0.206
glycan array binding signal (z-score) [6]: -0.241

CHI3L1 (Homo sapiens), P36222
glycan array binding signal (z-score) (Kdn(a2-3)Gal(b1-4)GlcNAc): -0.144
glycan array binding signal (z-score) [7]: 0.381

Avaren (Actinomycete K97)
glycan array binding signal (z-score) [1]: 2.52
glycan array binding signal (z-score) [8]: 14.7
glycan array binding signal (z-score) [9]: 1.26
glycan array binding signal (z-score) [10]: 11.2
glycan array binding signal (z-score) [3]: 3.5
glycan array binding signal (z-score) [11]: 1.08
glycan array binding signal (z-score) [12]: 13.4
glycan array binding signal (z-score) [2]: 6.02
glycan array binding signal (z-score) [13]: -0.014
glycan array binding signal (z-score) [14]: -0.113
glycan array binding signal (z-score) (Man(a1-3)[Man(a1-6)]Man): -0.106

6RG (Lolium perenne), B9U140
glycan array binding signal (z-score) [3]: -0.266
glycan array binding signal (z-score) [14]: -0.359

Aggrecan (Rattus norvegicus), NP_071526
glycan array binding signal (z-score) [9]: 0.607
glycan array binding signal (z-score) [13]: 1.14

CHT (Homo sapiens)
glycan array binding signal (z-score) [15]: -0.189
glycan array binding signal (z-score) (Man(a1-3)[Man(a1-6)]Man; mutation: D138V, E140I): -0.149

HARE (Homo sapiens), Q8WWQ8
glycan array binding signal (z-score) [16]: 2.39

PILRb (Mus musculus), Q2YSF2
glycan array binding signal (z-score) [7]: 0.391
